In PubChem BioAssay AID1508622 (National Center for Advancing Translational Sciences (NCATS), 2021) one finds Potency data, which are given here for 38 compounds.

Calls of active or inactive are those of the source. Where a call stands in place of a potency, no number is given. Calls follow the shape of the dose curve; as a rule, active = well fitted activation curve with a large enough effect; inconclusive = small, poorly fitted or top-dose-only effect; inactive = no such curve, though single readings can be large or run the other way.
Potency is read from the fitted curve at half-maximal effect.

The nature of the test: Confirmatory qHTS for Identification of Small Molecule Activators of Huntingtin-Antisense Promoter Activity. As to conditions: HEK293 HTT-AS promoter firefly luciferase reporter, 24 h; series mostly up to 57.5 µM. An outline of the steps: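 Plated reporter HEK293 cells (24 h) received library compounds at up to 57.5 uM final or 50 uM PTC124, incubated 24 h at 37C; firefly luciferase luminescence was then recorded with Dual-Glo reagent.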
With `Cc1ccc(-n2ncc3c(N(C)Cc4ccccc4)ncnc32)cc1`, the Potency was 0.213 µM (active).
Next, `Cc1oc(-c2ccc(C(=O)NCc3ccc(Cl)cc3)cc2)nc1CS(=O)(=O)c1ccccc1`: “inactive”.
As to `CC(C)Cn1c(-c2ccc(S(=O)(=O)N3CCCC3)cc2)csc1=Nc1ccccc1`, the Potency entry was “inactive”.
Consider `COc1ccc(Cn2c(SCc3ccc(C(=O)NC4CCCCC4)cc3)nc3ccncc32)cc1`, for which the Potency result is “inactive”.
For the compound `CC(=O)N1CCCc2cc(S(=O)(=O)N(C)CC(=O)Nc3ccc(Cl)cc3C)ccc21`, the Potency entry is “inactive”.
Turning to `O=C(Nc1cccc(Cl)c1)c1ccc(F)c(S(=O)(=O)N2CCC3(CC2)OCCO3)c1`, the Potency result is “inactive”.
On to `CC1=C(C(=O)Nc2ccc(Cl)cc2)C(c2ccccc2C)n2ncc(C(=O)Nc3ccc(C)cc3)c2N1` (stereo not drawn), for which the Potency result is “inactive”.
As to `O=C(NCc1ccc(F)cc1)C1CCN(C(=O)c2ccc(-n3ccc4ccccc43)s2)CC1`, the Potency entry is “inactive”.
As for `CCC1=C(c2ccc(C)cc2)S(=O)(=O)N=C1N1CCC(C(=O)NCCc2ccc(Cl)cc2)CC1`, the Potency entry is “inactive”.
With `CCCCCNS(=O)(=O)c1ccc(N2CCCCS2(=O)=O)cc1`, the Potency entry is “inactive”.
Take `Cc1ccc(C)c(N2CCN(C(=O)C3CCCN(S(=O)(=O)c4ccc5c(c4)oc(=O)n5C)C3)CC2)c1` (stereo not drawn): the Potency entry is “inactive”.
Consider `CCOc1ccc(CCNC(=O)c2sc3ncccc3c2-n2c(C)ccc2C)cc1`, for which the Potency entry is “inactive”.
Take `COc1ccccc1NC(=O)CSc1oc(-c2ccccc2)nc1S(=O)(=O)c1ccccc1`: the Potency result is “inactive”.
Next, `CC1Cc2cc(S(=O)(=O)NCc3ccccc3)ccc2N1C(=O)C1CCC1` (stereo not drawn): “inactive”; `COc1ccc(C(=O)Nc2cccc(-c3cn4ccsc4n3)c2)c(OC)c1`: 13.5 µM (active).
On to `COc1ccccc1NC(=O)CSc1nnc(NC(=O)Nc2ccc(C)cc2)s1`, for which the Potency result is “inactive”.
With `CO[C@H]1C=CC=C(C)C(=O)NC2=CC(=O)C(NCCN(C)C)=C(C[C@@H](C)C[C@H](OC)[C@@H](O)[C@@H](C)C=C(C)[C@@H]1OC(N)=O)C2=O`, the Potency result is “inactive”.
In the case of `COc1ccc(CNC(=O)Nc2ccc3c(c2)N(C)C(=O)c2ccccc2S3)cc1OC`, the Potency result is “inactive”.
As for `CCN(CC)CCNC(=O)c1c(C)[nH]c(C=C2C(=O)Nc3ccc(F)cc32)c1C`, the Potency result was “inactive”.
In the case of `CCOC(=O)c1ccc(N2C(=O)c3[nH]nc(-c4ccccc4)c3C2c2cccs2)cc1` (stereo not drawn) it was “inactive”; in that of `Cc1ccc(NCc2cccn2-c2nnc(N3CCC(C(=O)NCc4ccc(OC(C)C)cc4)CC3)s2)cc1`, “inactive”; in that of `Cc1ccc(Cl)cc1N1CCN(C(=O)c2cnc(N3CCOCC3)c3ccccc23)CC1`, “inactive”.
Turning to `COc1cc2nc(N3CCCN(C)CC3)nc(NC3CCN(Cc4ccccc4)CC3)c2cc1OC`, the Potency result was “inactive”.
On to `Cc1oc(-c2ccc(Cl)cc2)nc1CN1CCCC(C(=O)NCCc2ccccc2)C1` (stereo not drawn), for which the Potency entry was “inactive”.
Next, `COc1ccc(OC(C)C(=O)NCc2nc(-c3ccc(Cl)cc3)no2)cc1` (stereo not drawn): “inactive”; `CCOc1ccc(C(NC(=O)c2cc(OC)c(OC)c(OC)c2)c2cc(Cl)c3cccnc3c2O)cc1` (stereo not drawn): “inactive”; `CCS(=O)(=O)c1ncc(Cl)c(C(=O)NCc2ccc(OC)cc2)n1`: “inactive”.
On to `CC(C)OCc1cc(CN2CCN(c3ccccc3)CC2)c(O)c2ncccc12`, for which the Potency result was “inactive”.
Next, `Cc1ccccc1NC(=O)c1sc2nc3c(cc2c1N)CN(Cc1ccccc1)CC3`: “inactive”; `CCC(=O)N1CCc2cc(S(=O)(=O)NCCC(=O)Nc3ccc(CC)cc3)ccc21`: “inactive”.
For the compound `O=C(Nc1ccc2c(c1)CCCN2C(=O)c1cccs1)c1cccc(C(F)(F)F)c1`, the Potency entry was “inactive”.
In the case of `Cc1cccc(-c2nc(CSCC(=O)N3CCN(c4ccccc4)CC3)c(C)o2)c1` it was “inactive”; in that of `COc1ccc(CNS(=O)(=O)c2ccc(N3CCCCS3(=O)=O)cc2)cc1`, “inactive”; in that of `CCCCN(C)S(=O)(=O)c1cc(-c2cc(C)no2)ccc1C`, “inactive”.
Next, `CCOC(=O)c1cc(-c2ccc(F)cc2)n(CCC(=O)NCCc2ccc(C)cc2)c1C`: “inactive”.
As for `COc1ccc(-c2[nH]c3ccccc3c2SCCNC(=O)c2cc(OC)c(OC)c(OC)c2)cc1`, the Potency entry is “inactive”.
With `Cc1ccc(C)c(N2CCN(C(=O)Cn3cnc4nc5c(cc4c3=O)CCCC5)CC2)c1`, the Potency entry was “inactive”.
With `CC(C)[C@H](C(=O)Nc1ccc(C(=O)NO)cc1)c1ccccc1`, the Potency is 1.9 µM (active).
